In PubChem BioAssay:
Calls of active or inactive are those of the source.

Legend:
[1] = optical density shifts of acrAB sulA E. coli – strain DRC41, OD650, 48 h, E. coli filamentation inducer project, primary screen (AID 1152); conditions: higher = more signal, called active from +8 up or from −8 down;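 also: E. coli MC1000 strain DRC41 lacking acrAB efflux pump and sulA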
[2] = probe aLefty1 binding on compound microarray – biochemical, small-molecule microarray, 635/667 nm fluorescence, primary screen (AID 1153); conditions: higher = more signal;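 also: score merges spot fluorescence with signal-to-noise ratio from the scanned slide images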
[3] = plasmodial surface anion channel blockers, osmotic lysis – cell-based, P. falciparum Indochina, OD700, 1 h, primary screen (AID 1154); conditions: P. falciparum Indochina infected RBC osmotic lysis, higher = more signal, called active from +8 up or from −8 down
[4] = plasmodial surface anion channel blockers, osmotic lysis – cell-based, P. falciparum Indochina, OD700, 2 h, primary screen (AID 1155);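 also: lysis reports solute entry through the parasite surface anion channel PSAC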; conditions: P. falciparum Indochina infected erythrocytes, higher = more signal, called active from +8 up or from −8 down
[5] = changes in parasitized red cell lysis, either direction – P. falciparum Indochina, OD700, 3 h, PSAC antagonist project, primary screen (AID 1156); conditions: P. falciparum-infected erythrocytes, osmotic lysis, higher = more signal, called active from +8 up or from −8 down
[6] = plasmodial surface anion channel blockers, osmotic lysis – cell-based, P. falciparum Indochina, OD700, 18 h, primary screen (AID 1157); conditions: P. falciparum Indochina infected erythrocytes, osmotic lysis OD700, 18 h; higher = more signal, called active from +8 up or from −8 down
[7] = S6 kinase pathway phospho-S6 level changes – cell-based, A549, cytoblot, luminescence, serum-stimulated, primary screen (AID 1158); conditions: 5 h, higher = more signal;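 also: serum-stimulated A549 lung adenocarcinoma cells; signal is phosphorylated S6 detected by cytoblot immunostaining with HRP secondary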
[8] = target: NADPH oxidase 2 (Homo sapiens) (UniProt P04839); experiment: compounds shifting NOX2 Amplex Red fluorescence – cell-based, HEK293-NOX2, PMA-stimulated, NOX inhibitor project, primary screen (AID 1159); conditions: 45 min, higher = more signal, called active from +8 up or from −8 down; also: test concentration not given here
[9] = target: NADPH oxidase 4 (Homo sapiens) (UniProt Q9NPH5); experiment: compounds shifting NOX4 Amplex Red fluorescence – cell-based, HEK293-NOX4, tetracycline-induced, NOX inhibitor project, primary screen (AID 1160); conditions: HEK293-NOX4, Amplex Red H2O2 fluorescence, 45 min; higher = more signal, called active from +8 up or from −8 down
[10] = target: NADPH oxidase 5 (Homo sapiens) (UniProt Q96PH1); experiment: compounds shifting NOX5 Amplex Red fluorescence – cell-based, HEK293-NOX5, NOX inhibitor project, primary screen (AID 1161); conditions: HEK293-NOX5, ionomycin, 45 min, higher = more signal
NADPH oxidase 5 (Homo sapiens), sequence (Q96PH1 whole entry, looked up): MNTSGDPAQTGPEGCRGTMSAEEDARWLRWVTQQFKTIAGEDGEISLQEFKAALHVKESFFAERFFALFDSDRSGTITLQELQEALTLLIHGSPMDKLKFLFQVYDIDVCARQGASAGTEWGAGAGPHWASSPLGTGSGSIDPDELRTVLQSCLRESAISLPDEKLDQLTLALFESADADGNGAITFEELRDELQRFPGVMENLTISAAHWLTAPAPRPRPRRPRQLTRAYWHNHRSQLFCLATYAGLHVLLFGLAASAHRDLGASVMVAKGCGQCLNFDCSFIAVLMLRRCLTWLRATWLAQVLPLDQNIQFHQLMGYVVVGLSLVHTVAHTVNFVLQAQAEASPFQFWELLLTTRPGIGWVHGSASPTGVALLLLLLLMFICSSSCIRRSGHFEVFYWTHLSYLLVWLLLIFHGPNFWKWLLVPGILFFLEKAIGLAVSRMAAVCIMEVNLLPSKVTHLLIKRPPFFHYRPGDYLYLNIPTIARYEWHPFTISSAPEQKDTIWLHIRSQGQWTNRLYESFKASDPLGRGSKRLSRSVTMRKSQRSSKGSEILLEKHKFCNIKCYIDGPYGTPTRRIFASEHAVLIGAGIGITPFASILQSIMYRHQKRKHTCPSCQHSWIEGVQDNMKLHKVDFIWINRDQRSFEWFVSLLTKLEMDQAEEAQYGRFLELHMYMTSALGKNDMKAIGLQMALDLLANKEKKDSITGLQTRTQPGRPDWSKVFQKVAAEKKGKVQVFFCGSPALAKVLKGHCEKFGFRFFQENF

NADPH oxidase 2 (Homo sapiens), sequence (P04839 whole entry, looked up): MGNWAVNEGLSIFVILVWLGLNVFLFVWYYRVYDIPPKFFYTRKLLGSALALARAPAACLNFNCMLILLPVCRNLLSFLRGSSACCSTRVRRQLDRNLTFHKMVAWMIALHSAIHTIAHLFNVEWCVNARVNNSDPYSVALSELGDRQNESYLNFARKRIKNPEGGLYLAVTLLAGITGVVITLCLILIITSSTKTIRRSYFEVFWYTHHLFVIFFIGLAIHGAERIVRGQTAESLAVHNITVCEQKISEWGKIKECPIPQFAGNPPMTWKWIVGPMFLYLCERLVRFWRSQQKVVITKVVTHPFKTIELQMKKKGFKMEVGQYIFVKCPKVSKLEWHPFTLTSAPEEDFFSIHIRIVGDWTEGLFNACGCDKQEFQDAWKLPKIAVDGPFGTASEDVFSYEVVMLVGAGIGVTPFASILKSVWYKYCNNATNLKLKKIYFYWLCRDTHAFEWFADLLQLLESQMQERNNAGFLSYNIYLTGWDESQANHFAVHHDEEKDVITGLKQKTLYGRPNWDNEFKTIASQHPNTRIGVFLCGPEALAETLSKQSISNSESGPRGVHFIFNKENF
NADPH oxidase 4 (Homo sapiens), sequence (Q9NPH5 whole entry, looked up): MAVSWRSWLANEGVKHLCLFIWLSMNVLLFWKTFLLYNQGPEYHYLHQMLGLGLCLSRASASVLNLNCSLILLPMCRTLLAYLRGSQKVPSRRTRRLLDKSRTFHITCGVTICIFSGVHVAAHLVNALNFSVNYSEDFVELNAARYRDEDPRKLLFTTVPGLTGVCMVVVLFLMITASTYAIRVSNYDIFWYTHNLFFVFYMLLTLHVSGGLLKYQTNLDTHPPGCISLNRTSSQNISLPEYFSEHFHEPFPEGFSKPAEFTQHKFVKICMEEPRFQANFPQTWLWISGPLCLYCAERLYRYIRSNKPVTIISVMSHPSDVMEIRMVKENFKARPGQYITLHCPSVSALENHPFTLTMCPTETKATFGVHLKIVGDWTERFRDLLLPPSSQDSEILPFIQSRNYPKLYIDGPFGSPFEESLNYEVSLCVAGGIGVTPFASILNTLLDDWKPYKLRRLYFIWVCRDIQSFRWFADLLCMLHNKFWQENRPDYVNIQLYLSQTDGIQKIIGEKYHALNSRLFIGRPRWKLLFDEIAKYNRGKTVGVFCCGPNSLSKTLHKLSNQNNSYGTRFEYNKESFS

| SMILES | z-score [1] | composite z-score [2] | z-score [3] | z-score [4] | z-score [5] | z-score [6] | z-score [7] | z-score [8] | z-score [9] | z-score [10] |
| --- | --- | --- | --- | --- | --- | --- | --- | --- | --- | --- |
| CN(C)CCCCNC(=O)[C@@H]1C[C@@H]2C(=O)N[C@@H](CCCCN)C(=O)N2[C@@H]1c1cccc(OCCO)c1 | -0.389 (inactive) | 0.837 | 2.51 (inactive) | 0.337 (inactive) | -1.21 (inactive) | -0.0182 (inactive) | -0.446 | 1.36 (inactive) | 1.05 (inactive) | 1.43 |
| C=C[C@@H](C)[C@@H](OC(=O)Nc1ccc(OC)cc1)c1ccc(O)c2ccccc12 | 0.0598 (inactive) | -0.0222 | 2.46 (inactive) | 0.661 (inactive) | 0.0162 (inactive) | 0.354 (inactive) | 0.382 | -5.9 (inactive) | -1.81 (inactive) | -0.437 |
| CN1C(=O)C2C=CC(C(O)C(c3ccccc3)c3ccccc3)N(Nc3ccccc3)C2C1=O (stereo not given) | -2.34 (inactive) | 0.516 | 1.63 (inactive) | 2.15 (inactive) | 0.742 (inactive) | 1.12 (inactive) | -0.946 | -1.39 (inactive) | -4.91 (inactive) | -2.44 |
| CCOC(=O)C1=CC[C@@H](c2cccc(Cl)c2)N(S(=O)(=O)c2ccc(C)cc2)[C@H]1c1ccc(C#N)cc1 | -1.41 (inactive) | 0.514 | 1.53 (inactive) | 1.34 (inactive) | 0.0178 (inactive) | 0.729 (inactive) | -0.438 | 0.827 (inactive) | 1.2 (inactive) | 0.639 |
| C=C(C)[C@@H]1CC=C(C(O)C2C=CC3C(=O)N(Cc4ccccc4)C(=O)C3N2n2cnnc2)CC1 (stereo not given in full) | -1.05 (inactive) | 0.298 | 1.48 (inactive) | -0.289 (inactive) | 1.28 (inactive) | -1.38 (inactive) | 1.65 | -3.5 (inactive) | -2.39 (inactive) | -3.6 |
| CCOC(=O)C1=C[C@@H](C(C)(C)C)N(S(=O)(=O)c2ccc(C)cc2)[C@H]1c1ccc(Cl)c(Cl)c1 | -1.27 (inactive) | 0.157 | 1.92 (inactive) | 1.15 (inactive) | -0.335 (inactive) | 0.659 (inactive) | -0.359 | -0.739 (inactive) | 0.0493 (inactive) | 0.263 |
| C=CCN1Cc2ccccc2C[C@@]2(COC(c3ccc(OCCCO)cc3)=N2)C1=O | 0.754 (inactive) | 0.121 | 22.7 (active) | 5.46 (inactive) | 5.11 (inactive) | 0.985 (inactive) | -0.14 | -5.73 (inactive) | -1.35 (inactive) | -3.28 |
| O=C1O[C@@H](c2ccccc2)[C@@H](c2ccccc2)N2[C@@H](c3ccc(O)cc3)[C@]3(C(=O)Nc4ccc(C#CCCO)cc43)[C@@H](C(=O)O)[C@H]12 | 0.742 (inactive) | 1.99 | 2.28 (inactive) | 0.62 (inactive) | 1.22 (inactive) | 0.614 (inactive) | -0.29 | 0.645 (inactive) | -1.2 (inactive) | 1.21 |
| Cc1cccc(/C=C/C=O)c1 | 0.595 (inactive) | -0.0479 | 0.118 (inactive) | -0.557 (inactive) | 0.565 (inactive) | -0.212 (inactive) | -0.57 | -0.0862 (inactive) | 0.0658 (inactive) | 1.56 |
| COC(=O)[C@@]1(Cc2ccc(F)cc2)[C@H]2c3cc(C(=O)N4CCCC4)n(CCc4ccc(OC)c(Br)c4)c3C[C@H]2CN1C(=O)c1ccccc1 | -0.71 (inactive) | 1.2 | 7.48 (inactive) | 1.5 (inactive) | 0.248 (inactive) | 1.33 (inactive) | 0.0028 | 0.0756 (inactive) | 0.742 (inactive) | 0.98 |
| O=C1C2C=CC(C(O)c3ccc(Br)cc3)N(n3cnnc3)C2C(=O)N1Cc1ccccc1 (stereo not given) | -2.21 (inactive) | 0.152 | 0.922 (inactive) | 1.16 (inactive) | 0.107 (inactive) | 0.756 (inactive) | -0.738 | 0.101 (inactive) | 2.59 (inactive) | 0.964 |
| COc1ccc(C#Cc2ccc3c(c2)[C@]2(C(=O)N3)[C@H](c3ccc(OCCO)cc3)N3[C@H](c4ccccc4)[C@H](c4ccccc4)OC(=O)[C@H]3[C@@H]2C(=O)Nc2nc3ccccc3s2)cc1 | 1.84 (inactive) | 0.547 | 2.24 (inactive) | 2.11 (inactive) | 2.04 (inactive) | 1.94 (inactive) | 0.418 | 1.7 (inactive) | 0.74 (inactive) | 0.177 |
| O=C1OCC=C[C@H]2OC34C=CCN(Cc5ccccc5)C(=O)[C@H]3N(CCCO)C(=O)[C@@H]4[C@@H]12 (stereo not given in full) | 2.57 (inactive) | 1.27 | 0.599 (inactive) | -1 (inactive) | 1.01 (inactive) | -1.05 (inactive) | 0.833 | -0.548 (inactive) | -1.29 (inactive) | -1.17 |
